Reference: PubChem BioAssay AID651658 (Broad Institute, 2012)
Screen size: about 340,000 compounds; about 5,100 (1.5%) were called active. The sample as a whole holds a higher share of actives than the screen did. A number with no mark means an inactive call.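 The calls were made as follows: active = mean Tm shift, scaled 0 neutral to 100 positive control, at about 1.3% or above, every replicate too (limit read from the data); inconclusive = no clear call, values can overlap the other calls; inactive = the rest.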

What follows are compounds tested against Fibroblast growth factor 22 (Homo sapiens) (UniProt Q9HCT0) (assay: binders of human FGF22 protein, primary screen, FGF22 synaptogenesis inhibitor project, biophysical, thermal shift, single point (AID 651658)). Conditions: recombinant FGF22 thermal shift, SYPRO orange fluorescence; at 9.99 µM; stronger effect = higher value; percent of sucrose octasulfate shift, DMSO zero.
Chain of Fibroblast growth factor 22 (Homo sapiens) (Q9HCT0 whole entry, looked up): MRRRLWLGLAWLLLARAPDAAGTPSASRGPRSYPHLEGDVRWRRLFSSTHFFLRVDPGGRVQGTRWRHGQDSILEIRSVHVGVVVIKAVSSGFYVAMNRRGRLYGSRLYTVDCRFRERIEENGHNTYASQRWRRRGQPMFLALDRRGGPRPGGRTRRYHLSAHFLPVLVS

Point of comparison: CCN(CC)S(=O)(=O)c1ccc(Cl)c(C(=O)NCCN2CCOCC2)c1, activity (Tm shift, normalised) -0.116%. Against it:
- C[C@H]1CN([C@@H](C)CO)C(=O)c2cc(-c3ccccc3)cnc2O[C@H]1CN(C)C(=O)C1CCOCC1 — higher, 0.036%
- O=C(NC1Cc2ccccc2C1)[C@@H]1[C@@H](CO)[C@@H]2Cn3c(ccc(C4=CCCC4)c3=O)[C@H]1N2CC1CC1 — higher, 0.451%
- C[C@H]1CN([C@@H](C)CO)C(=O)CCCn2nncc2CO[C@@H]1CN(C)S(=O)(=O)c1ccccc1C#N — lower, -0.468%
- CC(C)c1ccc(OCC(O)CN2CCN(c3ccccn3)CC2)cc1 (stereo unspecified) — lower, -0.21%
- Cc1cccc(OCC(O)CN2CCN(CCN3C(=O)c4cccc5cccc(c45)C3=O)CC2)c1C (stereo unspecified) — higher, 0.358%
- COc1ccc(NC(=O)N[C@H]2C=C[C@H](CC(=O)NCc3ccccn3)O[C@H]2CO)cc1 — higher, 0.256%
- CO[C@H](CN(C)C(=O)c1cnccn1)[C@@H](C)CN([C@@H](C)CO)S(=O)(=O)c1ccc(C)cc1 — higher, 0.044%
- COc1ccc(CC2(CO)CCN(Cc3cnn(C)c3)CC2)cc1 — higher, 0.198%
- OCC1(Cc2ccccc2)CCN(Cc2cc3ccccc3o2)CC1 — higher, 42.4%
- CO[C@H]1CN(C)C(=O)c2cc(NC(=O)c3nc4ccccc4s3)ccc2OC[C@H](C)N(Cc2cccnc2)C[C@@H]1C — lower, -0.365%
- COc1cccc(S(=O)(=O)N2CCCCN3[C@H](CO)[C@H](c4ccc(-c5ccncc5)cc4)[C@H]3C2)c1 — lower, -0.25%
- O=C(Nc1ccccc1F)N1C[C@H]2[C@@H](c3ccccc31)[C@@H](CO)N2C(=O)Cc1cccnc1 — higher, 0.459%
- Cc1cc(C)n(CC(=O)Nc2ccc([N+](=O)[O-])cc2)n1 — lower, -0.311%
- CC(C)CC(=O)Nc1ccc(Cc2ccncc2)cc1 — higher, -0.02%
- COCC(=O)N1CC[C@H]2[C@H](CO)Nc3ccc(-c4ccc(C(=O)N(C)C)cc4)cc3[C@H]21 — lower, -0.374%
- CN(C)C(=O)C[C@@H]1CC[C@H](NC(=O)NC2CCCC2)[C@H](CO)O1 — lower, -0.148%
- CCC(C)N(C(=O)COC(=O)c1nc(Cl)ccc1Cl)C1CCS(=O)(=O)C1 (stereo unspecified) — higher, 0.546%
- CCC(C)N(C(=O)CSc1nnnn1-c1ccccc1OC)C1CCS(=O)(=O)C1 (stereo unspecified) — lower, -0.269%
- O=C(Cc1ccccn1)NCC[C@H]1CC[C@H](NC(=O)Nc2ccc(F)cc2)[C@@H](CO)O1 — higher, 0.059%
- O=C(NN=C1CCC(=NNC(=O)c2cccnc2)CC1)c1cccnc1 — lower, -0.314%
- O=C(CNC(=O)c1cccnc1)N/N=C/c1cc(Br)c(O)c(Br)c1 — higher, 0.674%
- O=C(C[C@@H]1C[C@@H]2c3cc(NC(=O)Nc4ccc(C(F)(F)F)cc4)ccc3O[C@@H]2[C@@H](CO)O1)NCCc1ccccc1 — higher, 0.083%
- COc1ccc(NC(=O)N(C)C[C@H]2OCCCC[C@H](C)Oc3ccc(NC(=O)c4ccncc4)cc3C(=O)N([C@H](C)CO)C[C@@H]2C)cc1 — lower, -0.473%
- C[C@@H]1CN([C@H](C)CO)C(=O)c2cc(C3=CCCC3)cnc2O[C@@H]1CN(C)C(=O)Nc1ccc(F)cc1 — higher, -0.106%
- O=C(CN1CCCCCC1)Nc1ccc(Br)cc1[N+](=O)[O-] — higher, -0.021%
- COc1cc(Cl)c(C)cc1NC(=O)CN1CCCCCC1 — higher, -0.091%
- O=C(Nc1ccccc1)Nc1nnc(COc2ccccc2F)s1 — higher, 0.184%
- O=C(NCc1cccnc1)C(=O)Nc1nc(-c2ccccc2)cs1 — higher, 0.205%
- O=C(CCC(=O)c1cccs1)Nc1nc2ccccc2s1 — higher, 0.414%
- NC(c1ccccc1)c1csc(NC(=O)Nc2cccc(C(F)(F)F)c2)n1 (stereo unspecified) — lower, -0.154%
- O=C(C[C@@H]1CC[C@@H](NC(=O)c2ccc3c(c2)OCO3)[C@H](CO)O1)NCc1ccc(Cl)cc1 — lower, -0.267%
- Cc1cc(OCCCCOc2ccc(C#N)cc2)ccc1[N+](=O)[O-] — higher, 0.385%
- Cc1nc(SCc2ccc(F)cc2)c([N+](=O)[O-])[nH]1 — higher, -0.03%
- C[C@@H]1CCCCO[C@@H](CN(C)C(=O)C2CCCCC2)[C@H](C)CN([C@H](C)CO)C(=O)c2cc(NC(=O)c3ccccc3)ccc2O1 — lower, -0.449%
- CCN(CC)S(=O)(=O)c1ccc(N2CCCC2)c(NS(=O)(=O)c2cccs2)c1 — lower, -0.637%
- CN(C)CC(=O)Nc1ccc2c(c1)[C@H]1C[C@H](CC(=O)NCc3ccccn3)O[C@@H](CO)[C@H]1O2 — higher, -0.026%
- COc1cc(C(=O)NCC2(c3ccccc3)CCCC2)ccc1OC(C)C — lower, -0.207%
- CCOc1c(OC)cccc1C(=O)NCC1(c2ccccc2)CCCC1 — lower, -0.318%
- CO[C@@H]1CN(C)C(=O)c2ccc(NC(=O)C3CCC3)cc2OC[C@H](C)NC[C@H]1C — higher, -0.059%

For Cc1ccccc1OCC(O)CN1CCN(c2ccccn2)CC1 (stereo unspecified), the activity (Tm shift, normalised) was 44.2% (active).
COc1ccccc1/C=C/CN1CCC(CO)(Cc2ccccc2)CC1 was tested, and the activity (Tm shift, normalised) was 43.2% (active).
With Cc1cc([N+](=O)[O-])nn1CC(=O)Nc1ccc(Cc2ccncc2)cc1 the activity (Tm shift, normalised) was 43.3% (active).
With CCC(C)N(C(=O)COC(=O)C1C(C(=O)OC)=C(C)NC(C)=C1C(=O)OC)C1CCS(=O)(=O)C1 (stereo unspecified) the activity (Tm shift, normalised) was 43.2% (active).
Cc1cc(/C=N/NC(=O)c2cccnc2)c(C)n1CC(C)C was tested, and the activity (Tm shift, normalised) was 43% (active).
COc1cc([N+](=O)[O-])ccc1NC(=O)CN1CCCC1 was tested, and the activity (Tm shift, normalised) was 1.49% (active).
O=C(Nc1ccccc1)Nc1nc2ccccc2s1 was tested, and the activity (Tm shift, normalised) was 43.2% (active).
For CC(=O)Nc1ccc(-c2csc(NC(=O)Nc3ccccc3)n2)cc1, the activity (Tm shift, normalised) was 44.8% (active).
With CCCCCOc1ccc(CSC2=NCCN2)cc1[N+](=O)[O-] the activity (Tm shift, normalised) was 43.9% (active).
For CCN(CC)S(=O)(=O)c1ccc(Cl)c(C(=O)NC(C)C(c2cccs2)N2CCCC2)c1 (stereo unspecified), the activity (Tm shift, normalised) was 43.4% (active).
With O=C(CNC1CCCCC1)NCC1(c2ccccc2)CCCC1 the activity (Tm shift, normalised) was 43% (active).
